Test results from PubChem BioAssay AID1159580 (chemical genetic matrix, 2015).
The whole screen tested about 5,500 compounds, of which about 2,000 (36%) were called active. Inconclusive results (about 18%) are left out. No stated cut-off is given here; in the data, active means normalized growth mostly below about 0.91 (no sharp cut-off); inconclusive means no clear call, values can overlap the other calls; inactive means mostly above about 0.92. Some of the results follow.

Assay: chemical genetic growth profiling, strain panel (AID 1159580);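 further: tested at 20 µM; growth read once vehicle control cultures reached saturation at 30 °C; 1 = growth at the plate median or of vehicle wells; lower values mean less growth of the strain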
Conditions: growth OD
[1] = S. cerevisiae deletion strains, locus YDL101C, strain DUN1, hits give low values
[2] = S. cerevisiae deletion strains, locus YHR030C, strain SLT2, hits give low values
[3] = S. cerevisiae deletion strains, locus YGR078C, strain PAC10, hits give low values
[4] = S. cerevisiae deletion strains, locus YMR263W, strain SAP30, hits give low values

Measured: normalized growth

OC(c1ccc(C(F)(F)F)cc1)c1cccc(C(F)(F)F)c1 (stereo unspecified)
inactive: S. cerevisiae deletion strains, locus YAR019C, strain CDC15, hits give low values 0.972 | S. cerevisiae deletion strains, locus YBL105C, strain PKC1, hits give low values 0.973 | S. cerevisiae deletion strains, locus YBR135W, strain CKS1, hits give low values 0.973 | S. cerevisiae deletion strains, locus YBR136W, strain MEC1, hits give low values 0.967 | S. cerevisiae deletion strains, locus YBR160W, strain CDC28, hits give low values 0.969 | S. cerevisiae deletion strains, locus YDL017W, strain CDC7, hits give low values 0.964 | S. cerevisiae deletion strains, locus YDL028C, strain MPS1, hits give low values 0.974 | [1] 0.975 | S. cerevisiae deletion strains, locus YDL108W, strain KIN28, hits give low values 0.968 | S. cerevisiae deletion strains, locus YDL132W, strain cdc53, hits give low values 0.974 | S. cerevisiae deletion strains, locus YDL214C, strain PRR2, hits give low values 0.985 | S. cerevisiae deletion strains, locus YDR052C, strain DBF4, hits give low values 0.977 | S. cerevisiae deletion strains, locus YDR054C, strain cdc34, hits give low values 0.974 | S. cerevisiae deletion strains, locus YDR226W, strain ADK1, hits give low values 0.977 | S. cerevisiae deletion strains, locus YDR477W, strain SNF1, hits give low values 0.999 | S. cerevisiae deletion strains, locus YER123W, strain YCK3, hits give low values 0.945 | S. cerevisiae deletion strains, locus YER133W, strain GLC7, hits give low values 0.992 | S. cerevisiae deletion strains, locus YFL009W, strain cdc4, hits give low values 0.981 | S. cerevisiae deletion strains, locus YFL029C, strain CAK1, hits give low values 0.962 | S. cerevisiae deletion strains, locus YFR003C, strain YPI1, hits give low values 0.969 | S. cerevisiae deletion strains, locus YFR019W, strain FAB1, hits give low values 1 | S. cerevisiae deletion strains, locus YFR028C, strain CDC14, hits give low values 0.975 | S. cerevisiae deletion strains, locus YGR040W, strain KSS1, hits give low values 0.984 | S. cerevisiae deletion strains, locus YGR052W, strain FMP48, hits give low values 1 | S. cerevisiae deletion strains, locus YGR092W, strain DBF2, hits give low values 0.948 | [2] 0.867 | S. cerevisiae deletion strains, locus YHR079C, strain IRE1, hits give low values 0.885 | S. cerevisiae deletion strains, locus YHR082C, strain KSP1, hits give low values 1.09 | S. cerevisiae deletion strains, locus YHR205W, strain SCH9, hits give low values 0.949 | S. cerevisiae deletion strains, locus YIL147C, strain SLN1, hits give low values 0.971 | S. cerevisiae deletion strains, locus YJL095W, strain BCK1, hits give low values 0.953 | S. cerevisiae deletion strains, locus YJL128C, strain PBS2, hits give low values 0.942 | S. cerevisiae deletion strains, locus YJL157C, strain FAR1, hits give low values 1.01 | S. cerevisiae deletion strains, locus YJR016C, strain ILV3, hits give low values 0.984 | S. cerevisiae deletion strains, locus YJR066W, strain TOR1 (second series), hits give low values 1.04 | S. cerevisiae deletion strains, locus YJR066W, strain TOR1, hits give low values 1.05 | S. cerevisiae deletion strains, locus YKL048C, strain ELM1, hits give low values 0.977 | S. cerevisiae deletion strains, locus YKL067W, strain YNK1, hits give low values 0.992 | S. cerevisiae deletion strains, locus YKL101W, strain HSL1, hits give low values 0.97 | S. cerevisiae deletion strains, locus YKL193C, strain SDS22, hits give low values 0.973 | S. cerevisiae deletion strains, locus YKL203C, strain TOR2, hits give low values 1.02 | S. cerevisiae deletion strains, locus YLR133W, strain CKI1, hits give low values 0.999 | S. cerevisiae deletion strains, locus YLR403W, strain SFP1, hits give low values 1.04 | S. cerevisiae deletion strains, locus YML070W, strain DAK1, hits give low values 0.96 | S. cerevisiae deletion strains, locus YMR001C, strain CDC5, hits give low values 0.973 | S. cerevisiae deletion strains, locus YMR205C, strain PFK2 (second series), hits give low values 0.993 | S. cerevisiae deletion strains, locus YMR277W, strain FCP1, hits give low values 0.974 | S. cerevisiae deletion strains, locus YNL006W, strain LST8, hits give low values 0.966 | S. cerevisiae deletion strains, locus YNL020C, strain ARK1, hits give low values 0.998 | S. cerevisiae deletion strains, locus YNL161W, strain CBK1, hits give low values 0.984 | S. cerevisiae deletion strains, locus YNL183C, strain NPR1, hits give low values 1.01 | S. cerevisiae deletion strains, locus YNL207W, strain RIO2, hits give low values 0.978 | S. cerevisiae deletion strains, locus YNL222W, strain SSU72, hits give low values 0.973 | S. cerevisiae deletion strains, locus YNL307C, strain MCK1 (second series), hits give low values 0.989 | S. cerevisiae deletion strains, locus YOL078W, strain AVO1, hits give low values 0.974 | S. cerevisiae deletion strains, locus YOL136C, strain PFK27, hits give low values 0.968 | S. cerevisiae deletion strains, locus YOR061W, strain CKA2, hits give low values 1 | S. cerevisiae deletion strains, locus YOR119C, strain RIO1, hits give low values 1.07 | S. cerevisiae deletion strains, locus YOR231W, strain MKK1, hits give low values 0.92 | S. cerevisiae deletion strains, locus YOR329C, strain SCD5, hits give low values 0.967 | S. cerevisiae deletion strains, locus YPL031C, strain PHO85, hits give low values 0.978 | S. cerevisiae deletion strains, locus YPL153C, strain RAD53, hits give low values 0.991 | S. cerevisiae deletion strains, locus YPL204W, strain HRR25, hits give low values 0.959 | S. cerevisiae deletion strains, locus YPL209C, strain IPL1, hits give low values 0.973 | S. cerevisiae deletion strains, locus YPR025C, strain CCL1, hits give low values 0.968 | S. cerevisiae deletion strains, locus YPR106W, strain ISR1, hits give low values 0.99 | S. cerevisiae deletion strains, locus YPR111W, strain DBF20, hits give low values 1 | S. cerevisiae deletion strains, strain NNK1, hits give low values 0.975 | S. cerevisiae deletion strains, strain TSCII, hits give low values 0.975
active: S. cerevisiae deletion strains, locus YLR113W, strain HOG1, hits give low values 0.789 | S. cerevisiae deletion strains, locus YPL256C, strain CLN2, hits give low values 0.839

O=C(O)CC(CC(=O)O)c1ccc(C(F)(F)F)cc1
inactive: S. cerevisiae deletion strains, locus YAL013W, strain DEP1, hits give low values 0.994 | S. cerevisiae deletion strains, locus YBR229C, strain ROT2, hits give low values 1 | S. cerevisiae deletion strains, locus YCL061C, strain MRC1, hits give low values 0.981 | [1] 0.999 | S. cerevisiae deletion strains, locus YDR150W, strain NUM1, hits give low values 0.938 | S. cerevisiae deletion strains, locus YEL061C, strain CIN8, hits give low values 1.01 | [3] 0.993 | S. cerevisiae deletion strains, locus YGR229C, strain SMI1, hits give low values 0.985 | [2] 1.03 | S. cerevisiae deletion strains, locus YHR087W, strain rtc3, hits give low values 1 | S. cerevisiae deletion strains, locus YJR043C, strain POL32, hits give low values 0.991 | S. cerevisiae deletion strains, locus YJR075W, strain HOC1, hits give low values 0.993 | S. cerevisiae deletion strains, locus YKL190W, strain CNB1, hits give low values 1 | S. cerevisiae deletion strains, locus YLR039C, strain RIC1, hits give low values 1.02 | S. cerevisiae deletion strains, locus YLR058C, strain SHM2 (second series), hits give low values 0.999 | S. cerevisiae deletion strains, locus YLR085C, strain ARP6, hits give low values 1.02 | S. cerevisiae deletion strains, locus YLR262C, strain YPT6, hits give low values 1.01 | S. cerevisiae deletion strains, locus YML094W, strain GIM5, hits give low values 1.02 | S. cerevisiae deletion strains, locus YMR219W, strain ESC1, hits give low values 0.999 | [4] 0.993 | S. cerevisiae deletion strains, locus YNL153C, strain GIM3, hits give low values 0.99 | S. cerevisiae deletion strains, locus YNL298W, strain CLA4 (second series), hits give low values 1.04 | S. cerevisiae deletion strains, locus YNL322C, strain KRE1, hits give low values 1.01 | S. cerevisiae deletion strains, locus YNR030W, strain Alg12, hits give low values 1.02 | S. cerevisiae deletion strains, locus YPL055C, strain LGE1, hits give low values 0.918 | S. cerevisiae deletion strains, locus YPL241C, strain CIN2, hits give low values 1.04 | S. cerevisiae deletion strains, locus YPR135W, strain CTF4, hits give low values 0.963 | S. cerevisiae strains, strain wild type, hits give low values 0.995

OC[C@H]1O[C@@H](n2cnc3cncnc32)[C@H](O)[C@@H]1O
inactive: S. cerevisiae deletion strains, locus YAL040C, strain CLN3, hits give low values 1.01 | S. cerevisiae deletion strains, locus YCL061C, strain MRC1 (second series), hits give low values 1.01 | S. cerevisiae deletion strains, locus YDR363W, strain ESC2, hits give low values 1 | S. cerevisiae deletion strains, locus YER002W, strain NOP16, hits give low values 1.01 | [3] 1.03 | [4] 0.997 | S. cerevisiae deletion strains, locus YMR307W, strain GAS1, hits give low values 1 | S. cerevisiae deletion strains, locus YNL128W, strain TEP1, hits give low values 1.03 | S. cerevisiae deletion strains, locus YNL175C, strain NOP13, hits give low values 1.02 | S. cerevisiae deletion strains, locus YNL197C, strain WHI3, hits give low values 1 | S. cerevisiae deletion strains, locus YNL224C, strain SQS1, hits give low values 1.02 | S. cerevisiae deletion strains, locus YOR083W, strain WHI5 (second series), hits give low values 1.07
